PubChem BioAssay AID652065 (The Scripps Research Institute Molecular Screening Center, 2013)
The campaign covered roughly 4,300 compounds. About 3,000 (70%) were called active.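 The calls were made as follows: active = inhibition above a per-plate cutoff, the mean inhibition of sample wells plus 3 SD (cut at about 35% in these data); inactive = the rest.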 The set was probably picked from earlier hits. Only a sample is shown.

Assay: small molecules binding CAG repeat RNA – biochemical, fluorescence, confirmation (AID 652065);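 also: loss of TO-PRO-1 fluorescence as compound displaces dye from 1x1 AA loop RNA; 0% = DMSO only wells and 100% = 100 µM mitoxantrone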
Settings: r(CAG) RNA repeat, TO-PRO-1 dye displacement fluorescence; at 3 µM; active compounds read high

| Compound | inhibition |
| --- | --- |
| COc1ccc2c(c1)[C@@]13CCCCC1[C@@H](C2)NCC3 (some centres not stated) | -0.72% (inactive) |
| O=C1NC(=O)N(Cc2ccco2)C(=O)/C1=C\c1ccc(-c2ccc(F)cc2)o1 | 20.4% (inactive) |
| COc1cccc(N2C(=O)NC(=O)/C(=C\c3ccc([N+](=O)[O-])s3)C2=O)c1 | 48% (active) |
| COc1ccc(N2C(=O)/C(=C/c3ccco3)C(=O)NC2=S)cc1 | 87% (active) |
| O=C1NC(=O)N(c2ccccc2)C(=O)/C1=C/c1ccc([N+](=O)[O-])s1 | 61.7% (active) |
| O=C1CC(=O)N(Cc2ccccc2)C(=O)N1CCCCCCN1C(=O)CC(=O)N(Cc2ccccc2)C1=O | 54.7% (active) |
| CC/C(=N\NC(=O)c1ccccc1O)c1c(O)n(Cc2ccccc2)c(=O)[nH]c1=O | 75.3% (active) |
